Measurements: PubChem BioAssay
Active and inactive are the calls of the source.

Assays:
[1] = target: Albumin (Bos taurus) (UniProt P02769); experiment: compounds binding labelled BSA control protein – biochemical, small-molecule microarray, Alexa647 label, 635/667 nm fluorescence, artefact control for SMM control protein annotation, profiling panel (AID 1118); conditions: BSA-A647 binding, fluorescence 635 nm, higher = more signal;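 note: score merges 667 nm emission intensity and signal-to-noise per printed compound spot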
[2] = probe aXIP binding to arrayed compounds – biochemical, NeuroSMM set, 635/667 nm fluorescence, primary screen (AID 1119); conditions: small-molecule microarray, higher = more signal, called active from +8 up or from −8 down;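 note: probe is the protein aXip251-270 applied at 1 µg/mL to compound-printed slides; binding of probe to printed compounds measured as 667 nm fluorescence plus signal to noise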
[3] = probe aNOTCH3 binding on compound microarray – biochemical, small-molecule microarray, 635/667 nm fluorescence, primary screen (AID 1120); conditions: higher = more signal;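 note: probe is a biotin-tagged antibody raised against NOTCH3 rather than NOTCH3 protein; score merges spot fluorescence near 667 nm with spot signal to noise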
[4] = probe aNOTCH2 binding on compound microarray – biochemical, small-molecule microarray, 635/667 nm fluorescence, primary screen (AID 1121); conditions: higher = more signal;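 note: score merges feature fluorescence read at 667 nm with its signal to noise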
[5] = target: Carbonic anhydrase 2 (Homo sapiens) (UniProt P00918); experiment: compounds binding carbonic anhydrase 2 – biochemical, small-molecule microarray, Alexa647-labelled CAII, profiling panel (AID 1122); conditions: CAII-A647 binding fluorescence, higher = more signal
[6] = COS7 lysate on small-molecule microarray, probe aHis, 635 nm (AID 1123); conditions: COS7 cell lysate, fluorescence, higher = more signal;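 note: z-score combines 667nm fluorescence intensity with signal-to-noise per printed compound spot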
[7] = probe aLAP1 signal on lysate-treated microarray – cell lysate, small-molecule microarray, COS7 lysate, primary screen (AID 1124); conditions: probe aLAP1, fluorescence, higher = more signal;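 note: lysate comes from COS7 cells expressing LAP1 and is applied at 0.3 µg/mL; score merges spot fluorescence near 667 nm with signal-to-noise over triplicate slides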
[8] = test system: Sam68 (KHDRBS1); experiment: compounds binding KHDRBS1 protein – biochemical, small-molecule microarray, 635 nm fluorescence, primary screen (AID 1125); conditions: higher = more signal;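 note: score merges 667 nm channel intensity with signal to noise over triplicate slides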
[9] = test system: Chordin-like protein 2 (CHRDL2); experiment: compounds binding chordin-like 2 – biochemical, small-molecule microarray, 635 nm fluorescence, primary screen (AID 1126); conditions: fluorescence 635 nm, higher = more signal;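 note: printed compound slides probed with Chrdl2 protein at 4 µg/mL for 1 h at 4 C; score merges 667 nm emission intensity with signal to noise over three replicate slides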
[10] = target: Concanavalin-A (Canavalia ensiformis) (UniProt P02866); experiment: compounds binding concanavalin A lectin – biochemical, small-molecule microarray, Alexa647 label, 635 nm, artefact control for SMM control protein annotation, primary screen (AID 1127); conditions: ConA-A647 binding fluorescence, higher = more signal;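 note: z combines 667 nm emission intensity with signal-to-noise across three replicate slides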
[11] = compounds binding Alexa647 anti-His antibody – biochemical, small-molecule microarray, 635 nm fluorescence, artefact control for SMM control protein annotation, primary screen (AID 1128); conditions: higher = more signal;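 note: score merges feature fluorescence with signal-to-noise for each printed compound spot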
[12] = test system: Human papillomavirus type 1a E7 protein (residues 1-88); experiment: HPV1a E7 small-molecule binders, primary screen, biochemical, small-molecule microarray, residues 1-88, 635 nm (AID 1129); conditions: small-molecule microarray binding, fluorescence 635 nm; higher = more signal
[13] = target: Focal adhesion kinase 1 (Homo sapiens) (UniProt Q05397); experiment: PTK2 protein binding on printed compound slides – biochemical, small-molecule microarray, 635/667 nm fluorescence, BSA, DTT, primary screen (AID 1130); conditions: 635 nm fluorescence, higher = more signal;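 note: composite of spot emission at 667 nm and signal to noise over triplicate slides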
[14] = test system: Fibrinogen (Alexa647-labelled); experiment: Alexa647-fibrinogen binding to printed small molecules – biochemical, small-molecule microarray, 635/667 nm fluorescence, artefact control for SMM control-protein annotation, profiling panel (AID 1131); conditions: fibrinogen-A647 binding fluorescence, higher = more signal;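 note: z-score merges 667 nm fluorescence with per-spot signal-to-noise over triplicate slides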
[15] = target: Follistatin (Homo sapiens) (UniProt P19883); experiment: FST protein binding to printed compounds – biochemical, small-molecule microarray, 635/667 nm fluorescence, primary screen (AID 1132); conditions: 635 nm fluorescence, higher = more signal
[16] = target: Fibroblast growth factor 2 (Homo sapiens) (UniProt P09038); experiment: basic fibroblast growth factor binding to printed compounds – biochemical, small-molecule microarray, 635/667 nm fluorescence, primary screen (AID 1133); conditions: FGF2, fluorescence 635/667, higher = more signal
[17] = JC-1 mitochondrial potential readout, lung cancer cells – cell-based, A549, JC-1 fluorescence, basal, 24 h, 100 nL, profiling panel (AID 1138); conditions: higher = more signal;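 note: A549 lung adenocarcinoma cells under basal conditions with no added stimulus; test concentration not given here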
[18] = test system: Lefty1; experiment: Lefty1 protein binding to printed compounds – biochemical, small-molecule microarray, 635/667 nm fluorescence, primary screen (AID 1139); conditions: fluorescence 635/667, higher = more signal
[19] = test system: wheat germ agglutinin (Triticum aestivum), Alexa647-labelled; experiment: Alexa647-WGA lectin binding to printed small molecules – biochemical, small-molecule microarray, 635/667 nm fluorescence, artefact control for SMM control-protein annotation, profiling panel (AID 1140); conditions: WGA-A647 binding, 635 nm fluorescence, higher = more signal;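 note: score merges 667 nm feature emission with signal to noise over triplicate slides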
[20] = target: Luciferin 4-monooxygenase (Photinus pyralis) (UniProt P08659); experiment: inhibition of purified Photinus pyralis luciferase – biochemical, luminescence, purified enzyme, 2006 set, primary screen (AID 1141); conditions: purified firefly luciferase, SteadyGlo luminescence, 30 min; higher = more signal, called active from +8 up or from −8 down;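 note: cell-free assay with purified firefly luciferase at 100 ng per well in PBS; test concentration not given here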
Luciferin 4-monooxygenase (Photinus pyralis), sequence (P08659 whole entry, looked up): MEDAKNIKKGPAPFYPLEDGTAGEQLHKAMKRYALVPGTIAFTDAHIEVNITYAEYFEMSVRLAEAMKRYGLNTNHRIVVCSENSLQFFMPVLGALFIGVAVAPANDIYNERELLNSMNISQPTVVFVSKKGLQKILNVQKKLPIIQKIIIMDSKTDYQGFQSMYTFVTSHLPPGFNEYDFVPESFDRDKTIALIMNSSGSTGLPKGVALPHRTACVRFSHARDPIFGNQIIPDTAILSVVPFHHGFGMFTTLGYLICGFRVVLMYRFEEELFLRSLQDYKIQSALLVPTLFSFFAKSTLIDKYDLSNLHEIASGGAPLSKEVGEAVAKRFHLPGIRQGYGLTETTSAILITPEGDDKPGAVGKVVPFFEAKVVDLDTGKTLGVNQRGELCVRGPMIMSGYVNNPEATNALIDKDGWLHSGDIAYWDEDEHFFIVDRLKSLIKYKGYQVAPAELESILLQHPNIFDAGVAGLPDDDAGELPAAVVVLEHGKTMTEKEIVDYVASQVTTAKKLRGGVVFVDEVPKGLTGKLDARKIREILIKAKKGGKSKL

Fibroblast growth factor 2 (Homo sapiens), sequence (P09038 whole entry, looked up): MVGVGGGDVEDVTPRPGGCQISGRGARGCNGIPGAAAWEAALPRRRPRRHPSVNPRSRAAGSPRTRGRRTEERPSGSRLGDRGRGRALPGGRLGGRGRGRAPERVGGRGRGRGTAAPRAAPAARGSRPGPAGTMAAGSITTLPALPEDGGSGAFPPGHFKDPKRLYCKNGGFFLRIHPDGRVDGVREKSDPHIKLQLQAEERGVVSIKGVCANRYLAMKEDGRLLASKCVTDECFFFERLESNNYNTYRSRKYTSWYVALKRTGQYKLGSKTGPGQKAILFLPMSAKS
Concanavalin-A (Canavalia ensiformis), sequence (P02866 whole entry, looked up): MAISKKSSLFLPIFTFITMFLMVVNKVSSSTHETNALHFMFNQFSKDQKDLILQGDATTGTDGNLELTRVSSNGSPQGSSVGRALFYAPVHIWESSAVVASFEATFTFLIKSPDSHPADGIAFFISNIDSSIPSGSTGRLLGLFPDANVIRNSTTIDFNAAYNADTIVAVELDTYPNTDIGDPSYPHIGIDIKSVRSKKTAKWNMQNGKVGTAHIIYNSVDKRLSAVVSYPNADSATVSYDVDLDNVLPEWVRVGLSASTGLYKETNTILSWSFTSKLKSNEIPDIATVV
Albumin (Bos taurus), sequence (P02769 whole entry, looked up): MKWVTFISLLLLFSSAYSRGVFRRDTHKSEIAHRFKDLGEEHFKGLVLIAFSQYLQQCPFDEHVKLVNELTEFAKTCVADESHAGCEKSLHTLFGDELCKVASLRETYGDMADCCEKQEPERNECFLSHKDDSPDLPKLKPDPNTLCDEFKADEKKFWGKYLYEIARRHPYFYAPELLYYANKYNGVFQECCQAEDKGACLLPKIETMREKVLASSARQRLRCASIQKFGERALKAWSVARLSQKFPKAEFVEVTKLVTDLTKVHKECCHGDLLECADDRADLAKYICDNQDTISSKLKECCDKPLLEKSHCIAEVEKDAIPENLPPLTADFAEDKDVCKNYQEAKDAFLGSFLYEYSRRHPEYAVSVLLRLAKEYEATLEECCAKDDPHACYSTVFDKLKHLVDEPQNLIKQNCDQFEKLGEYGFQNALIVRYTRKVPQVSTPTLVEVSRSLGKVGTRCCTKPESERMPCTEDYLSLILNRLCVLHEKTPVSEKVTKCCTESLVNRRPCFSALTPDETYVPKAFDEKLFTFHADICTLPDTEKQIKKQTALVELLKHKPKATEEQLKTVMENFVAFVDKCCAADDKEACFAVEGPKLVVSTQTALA
Focal adhesion kinase 1 (Homo sapiens), sequence (Q05397 whole entry, looked up): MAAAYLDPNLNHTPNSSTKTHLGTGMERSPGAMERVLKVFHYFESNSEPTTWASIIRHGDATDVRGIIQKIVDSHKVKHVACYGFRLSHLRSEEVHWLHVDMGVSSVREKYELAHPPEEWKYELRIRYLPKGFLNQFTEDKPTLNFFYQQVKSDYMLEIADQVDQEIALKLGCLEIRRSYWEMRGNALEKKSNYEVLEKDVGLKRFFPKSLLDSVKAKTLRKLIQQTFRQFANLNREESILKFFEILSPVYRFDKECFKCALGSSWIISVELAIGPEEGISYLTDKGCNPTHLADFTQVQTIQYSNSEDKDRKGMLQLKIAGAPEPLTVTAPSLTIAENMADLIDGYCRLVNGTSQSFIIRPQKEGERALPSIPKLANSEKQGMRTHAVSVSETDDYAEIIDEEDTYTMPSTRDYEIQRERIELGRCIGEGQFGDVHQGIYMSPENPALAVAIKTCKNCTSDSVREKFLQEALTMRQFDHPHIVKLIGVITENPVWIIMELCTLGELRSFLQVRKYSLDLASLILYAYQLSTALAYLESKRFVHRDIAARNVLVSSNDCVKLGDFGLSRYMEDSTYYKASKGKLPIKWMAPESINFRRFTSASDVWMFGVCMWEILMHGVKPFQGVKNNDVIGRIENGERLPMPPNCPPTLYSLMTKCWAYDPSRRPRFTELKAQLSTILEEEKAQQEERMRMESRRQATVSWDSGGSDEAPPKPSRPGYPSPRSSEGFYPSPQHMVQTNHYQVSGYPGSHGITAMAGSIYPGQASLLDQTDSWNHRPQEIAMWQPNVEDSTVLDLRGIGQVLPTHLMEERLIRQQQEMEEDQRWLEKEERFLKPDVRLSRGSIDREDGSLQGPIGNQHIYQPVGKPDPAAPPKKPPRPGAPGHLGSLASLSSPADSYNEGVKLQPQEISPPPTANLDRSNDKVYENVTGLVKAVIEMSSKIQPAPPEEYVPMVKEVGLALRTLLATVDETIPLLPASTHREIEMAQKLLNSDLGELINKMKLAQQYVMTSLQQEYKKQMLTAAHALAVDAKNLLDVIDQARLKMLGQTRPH
Follistatin (Homo sapiens), sequence (P19883 whole entry, looked up): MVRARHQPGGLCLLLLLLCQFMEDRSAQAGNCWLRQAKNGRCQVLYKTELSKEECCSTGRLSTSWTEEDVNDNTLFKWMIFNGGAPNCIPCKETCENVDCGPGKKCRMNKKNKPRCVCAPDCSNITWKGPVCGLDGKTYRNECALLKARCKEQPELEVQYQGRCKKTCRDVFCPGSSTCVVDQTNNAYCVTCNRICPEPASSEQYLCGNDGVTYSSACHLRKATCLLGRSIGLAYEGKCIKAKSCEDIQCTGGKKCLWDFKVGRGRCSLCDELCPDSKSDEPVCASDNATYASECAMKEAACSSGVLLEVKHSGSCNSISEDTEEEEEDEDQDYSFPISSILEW

Structure (SMILES)	composite z-score [1]	composite Z-score [2]	composite z-score [3]	composite z-score [4]	composite z-score [5]	composite z-score [6]	composite z-score [7]	composite z-score [8]	composite z-score [9]	composite z-score [10]	composite z-score [11]	composite z-score [12]	composite z-score [13]	composite z-score [14]	composite z-score [15]	composite z-score [16]	z-score [17]	composite z-score [18]	composite z-score [19]	z-score [20]
CCOC(=O)C1=CC[C@H]2C(=O)N(c3ccccc3)C(=O)[C@@H]12	0.916	1.58 (inactive)	0.0893	-0.046	0.848	2.7	0.786	1.31	0.613	1.05	2.18	1.32	0.291	1.04	1.24	0.385	-1.44	0.655	0.56	0.332 (inactive)
CC(C)=CCCC(C)=CC(O)C1C=CC2C(=O)N(c3ccccc3)C(=O)C2N1Nc1ccc(C(C)C)cc1 (stereo not given)	0.792	0.415 (inactive)	0.282	0.0683	0.465	2.32	-0.519	1.23	-1.01	1.09	0.491	1.22	0.526	0.998	1.12	-0.373	0.0344	0.262	1.03	0.43 (inactive)
CCCCC(=C=CC[C@H](O)c1cccc(OCCO)c1)C[C@H](O)c1ccccn1	0.424	0.152 (inactive)	-0.0014	-0.153	0.693	-0.0434	-0.165	-0.15	0.23	0.503	0.536	-0.0708	-0.0538	0.538	0.346	0.257	0.782	0.38	0.0704	-0.167 (inactive)
C=CC[C@]1(C(=O)N2CCOCC2)N=C(c2ccc(OCCCO)cc2)O[C@H]1c1ccccc1N=[N+]=[N-]	0.561	0.193 (inactive)	0.298	-0.0896	0.751	2.77	0.647	1.29	-0.521	1.09	2.08	1.26	0.804	0.979	1.14	0.287	-0.0671	-0.0598	1.37	-10.7 (active)
NC(=O)[C@@]1(Cc2ccccc2)N=C(c2ccc(OCCCO)cc2)O[C@H]1c1ccccc1	0.852	0.546 (inactive)	0.0276	0.0247	0.721	3.05	0.593	0.572	-0.643	0.737	3.01	0.614	0.0867	0.648	0.62	0.686	0.184	-0.846	1.3	-1 (inactive)
O=C1O[C@@H](c2ccccc2)[C@@H](c2ccccc2)N2[C@@H](c3ccc(OCCO)cc3)[C@]3(C(=O)Nc4ccc(C#CCCO)cc43)[C@@H](C(=O)NC[C@H](O)c3ccccc3)[C@H]12	-0.517	1.23 (inactive)	0.138	-0.143	0.165	1.66	0.822	1.26	0.891	1.07	0.797	1.17	0.947	0.668	1.34	1.01	0.225	0.958	0.356	-1.15 (inactive)
C=CCC(OC(C)=O)[C@@H]1[C@@H](N(Cc2cc3ccccc3o2)C(=O)Cc2ccc(OC)cc2)c2cc(OCCCO)ccc2N1C(=O)c1ccc2ccccc2c1 (stereo not given in full)	0.234	0.39 (inactive)	-0.0485	-0.0652	0.386	0.13	0.16	-0.427	-0.257	-0.439	0.19	-0.491	0.115	-1.19	0.2	-0.568	-0.319	0.128	0.757	0.148 (inactive)
C=C(/C(=C/C[C@H](OC(=O)c1ccncc1)c1ccc(OCCO)cc1)c1cc(C(=O)OC)ccc1OC)C(C)C	0.605	-0.0856 (inactive)	-0.0362	-0.135	0.514	1.15	0.284	0.516	-0.0985	0.985	0.785	1	0.359	0.821	0.789	0.494	-0.228	0.546	0.681	-0.357 (inactive)
CN(C)C(=O)[C@]1(Cc2ccccc2)N=C(c2ccc(OCCCO)cc2)O[C@@H]1c1ccccc1N=[N+]=[N-]	0.784	0.431 (inactive)	0.23	-0.0145	0.782	2.12	0.764	1.32	-0.199	1.1	2.47	1.2	0.203	0.96	1.33	1.63	0.702	0.244	0.702	-5.05 (inactive)
COc1cc2c(cc1O)C(c1cccs1)N(Cc1cccc(OC(F)(F)F)c1)CC2 (stereo not given)	0.899	0.934 (inactive)	-0.128	-0.148	0.78	2.6	0.336	1.15	0.375	0.127	2.17	0.733	0.758	0.173	0.457	0.252	-0.0263	-0.196	0.84	-0.619 (inactive)
CC(=O)NCCCC[C@@H]1NC(=O)[C@H]2C[C@@H](C(=O)NCCCCCNC(=O)CS)[C@@H](c3ccc(O)cc3)N2C1=O	-0.16	-0.249 (inactive)	-0.136	-0.133	0.704	1.07	-0.269	0.338	-0.105	0.509	2.12	-0.15	0.167	-0.355	0.769	0.424	0.139	-0.272	-0.0796	-2.56 (inactive)
